Bioassay records deposited in PubChem by Broad Institute.
NOMO-1 viab: STK33 inhibitor candidate reducing NOMO-1 cell viability. NOMO-1 AML viability, CellTiter-Glo luminescence, 72 h. inhibition, % (concentration not given with the values). 7.5% of 37,000 active. AID 2330; in the data active = inhibition above about 80%; inconclusive = no clear call, values can overlap the other calls
MITF inh: blocks MITF activity | TRPM1 promoter luciferase, luminescence, 24 h | inhibition, % (no concentration beside the values) | 0.28% of 37,000 active; in the data active = inhibition above about 85%; inconclusive = no clear call, values can overlap the other calls; inactive = below about 68%;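 also: human melanocyte line stably carrying TRPM1 promoter luciferase reporter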
Shh pathway inh: Sonic Hedgehog pathway inhibition; Shh-LIGHT2 Gli-luciferase reporter, 30 h; inhibition, % (no concentration beside the values); 2.1% of 22,000 active;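 active = mean inhibition across valid replicates above about 65%, limit read from the data; inconclusive = mean under the limit, yet half or more replicates past it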;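 also: pathway switched on by Shh-conditioned medium diluted 1 in 25 in low serum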
PD-1 reversal: activators reversing PD-1 mediated T-cell inhibition; activation, % (concentration not given with the values); primary human CD4 T cells, PD-L1 beads, CellTiter-Glo 96 h; AID 2316; 29,000 tested, under 10 active; call rule not given here;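 also: 0% = median vehicle wells and 100% = positive control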
The depositor's hits bear a star; ? = inconclusive; . = no result given. The list is not random: actives were taken first. Their share in the collection is about 8.1%.

SMILES	NOMO-1 viab	MITF inh	Shh pathway inh	PD-1 reversal
Cc1oc2c(c1C(=O)NCCC(C)C)C(=O)c1ccccc1C2=O	140*	?	90*	-5
C[C@@H]1CN([C@H](C)CO)C(=O)c2cc(NC(=O)Nc3ccc(C(F)(F)F)cc3)ccc2O[C@H]1CN(C)CC1CCCCC1	103*	-6	.	2
Cc1ccc(S(=O)(=O)Nc2ccc3c(c2)CC(=O)N([C@H](C)CO)C[C@H](C)[C@H](CN(C)Cc2ccc(Oc4ccccc4)cc2)O3)cc1	111*	13	-22	3
C[C@@H]1CN([C@@H](C)CO)C(=O)c2cc(NC(=O)Nc3ccc4c(c3)OCO4)ccc2O[C@H]1CN(C)S(=O)(=O)c1cccs1	20	-38	.	-1
C[C@@H]1CN([C@@H](C)CO)C(=O)c2cc(NC(=O)Nc3ccc4c(c3)OCO4)ccc2O[C@@H]1CN(C)Cc1ccc(C(=O)Nc2ccccc2N)cc1	108*	3	.	-2
COC(=O)c1cc(Cc2ccccc2)sc1NC(=O)c1cc(-c2cccnc2)nc2ccccc12	9	-5	.	.
C[C@H]1CN([C@@H](C)CO)C(=O)c2cccc(NS(C)(=O)=O)c2O[C@H]1CN(C)Cc1ccc(C(=O)Nc2ccccc2N)cc1	45	-13	.	2
C[C@@H]1CN([C@H](C)CO)C(=O)c2cccc(NC(=O)Nc3ccc(C(F)(F)F)cc3)c2O[C@@H]1CN(C)C(=O)Nc1ccc(C(F)(F)F)cc1	98*	20	2	1
Oc1c(C(Nc2cccnc2)c2ccc(C(F)(F)F)cc2)ccc2cccnc12 (stereo unspecified)	109*	67	.	.
CC12CC3(C)CC(C)(C1)CC(C(=O)NC(=S)NC(C)(C)C)(C2)C3	35	-2	-8	0
COc1ccc(S(=O)(=O)Nc2ccc3c(c2)C(=O)N([C@H](C)CO)C[C@H](C)[C@H](CN(C)Cc2ccc(C(=O)O)cc2)O3)cc1	-26	-6	.	1
Cc1ccc(S(=O)(=O)N(C)C[C@@H]2Oc3ccc(NC(=O)Nc4ccc(C(F)(F)F)cc4)cc3C(=O)N([C@@H](C)CO)C[C@@H]2C)cc1	83*	15	.	-1
C[C@@H]1CN([C@@H](C)CO)C(=O)c2cc(NC(=O)Nc3ccc(C(F)(F)F)cc3)ccc2O[C@@H]1CN(C)C(=O)Nc1ccc(F)cc1	113*	51	57	-6
COc1ccc(CN(C)C[C@H]2Oc3ccc(NC(=O)Nc4ccc(C(F)(F)F)cc4)cc3C(=O)N([C@@H](C)CO)C[C@@H]2C)cc1	113*	-5	0	-3
C=CCc1ccc(O[C@@H]2O[C@H](CO[C@@H]3O[C@@H](C)[C@H](O)[C@@H](O)[C@H]3O)[C@@H](O)[C@H](O)[C@H]2O)c(O)c1	7	-8	-5	1
C[C@H](CO)N1C[C@H](C)[C@H](CN(C)Cc2ccc(Oc3ccccc3)cc2)Oc2c(NC(=O)Nc3ccc(C(F)(F)F)cc3)cccc2C1=O	117*	10	15	-10
COc1ccc(OC)c(NC(=O)CSc2nc3sc(C)c(C)c3c(=O)n2-c2ccccc2)c1	29	18	.	-7
C[C@@H]1CN([C@H](C)CO)C(=O)c2cc(NC(=O)Nc3ccc(F)cc3)ccc2O[C@H]1CN(C)S(=O)(=O)c1ccc(Cl)cc1	2	-44	2	-2
C[C@@H]1CN([C@H](C)CO)C(=O)c2cccc(NC(=O)CCCCCC(=O)Nc3ccccc3N)c2O[C@H]1CN(C)Cc1ccc(-c2ccccc2)cc1	126*	52	.	0
C[C@@H]1CN([C@@H](C)CO)C(=O)c2cccc(NC(=O)NC3CCCCC3)c2O[C@@H]1CN(C)S(=O)(=O)c1ccc(Cl)cc1	43	12	-25	.
C[C@H]1CN([C@@H](C)CO)C(=O)Cc2cc(NS(C)(=O)=O)ccc2O[C@@H]1CN(C)Cc1ccc(Cl)c(Cl)c1	98*	15	28	.
OC(Cc1ccccc1)(c1ccccc1)c1ccccc1N=Cc1ccc2c(c1)OCO2 (stereo unspecified)	91*	15	15	0
Nc1cc(=O)nc(SCC(=O)N2c3ccccc3Sc3ccccc32)n1-c1ccccc1	-10	5	.	0
C[C@H]1CN([C@@H](C)CO)C(=O)c2cc(NC(=O)Nc3cccc4ccccc34)ccc2O[C@@H]1CN(C)C(=O)Nc1ccc(C(F)(F)F)cc1	86*	32	-45	-5
C[C@@H]1CN([C@H](C)CO)C(=O)c2cccc(NC(=O)c3ccc(-c4nccs4)cc3)c2O[C@@H]1CN(C)Cc1ccc(-c2ccccc2)cc1	60	-12	14	.
SMILES	NOMO-1 viab	MITF inh	Shh pathway inh	PD-1 reversal
Cn1c(SCC(=O)Nc2cccc(O)c2)nnc1-c1ccco1	12	7	.	2
C[C@H]1CN([C@@H](C)CO)C(=O)Cc2cc(NC(=O)C3CC3)ccc2O[C@@H]1CN(C)Cc1ccc(C(=O)Nc2ccccc2N)cc1	55	-2	.	0
O=C1CN(C(=O)/C=C/c2ccccc2)C(c2ccccc2)c2cc(Br)ccc2N1 (stereo unspecified)	89*	34	.	-3
C[C@H](CO)N1C[C@H](C)[C@H](CN(C)Cc2ccccc2)Oc2ccc(NS(=O)(=O)c3ccc(F)cc3)cc2CC1=O	52	-24	11	3
C[C@H](CO)N1C[C@H](C)[C@H](CN(C)S(=O)(=O)c2ccccc2)Oc2c(NC(=O)Nc3ccc(F)cc3)cccc2C1=O	27	9	71*	.
C[C@H](CO)N1C[C@H](C)[C@H](CN(C)C(=O)Nc2ccc(C(F)(F)F)cc2)Oc2c(NC(=O)c3ccc(-c4nccs4)cc3)cccc2C1=O	93*	32	46	-7
CC(C)NC(=O)Nc1cccc2c1O[C@@H](CN(C)Cc1ccc(C(=O)Nc3ccccc3N)cc1)[C@@H](C)CN([C@H](C)CO)C2=O	71	-5	.	2
COc1ccc(S(=O)(=O)Nc2ccc3c(c2)C(=O)N([C@@H](C)CO)C[C@H](C)[C@H](CN(C)S(=O)(=O)c2cccs2)O3)cc1	0	-24	.	3
COC(=O)c1c(NC(=O)CSc2nnc3ccccn23)sc(C)c1C	-1	3	.	-2
COc1ccc(S(=O)(=O)N(C)C[C@@H]2Oc3c(NC(=O)Nc4ccc(F)cc4)cccc3C(=O)N([C@@H](C)CO)C[C@@H]2C)cc1	33	7	86*	-1
Cc1ccc(S(=O)(=O)N(C)C[C@@H]2OCCCC[C@@H](C)Oc3ccc(NC(=O)c4ccncc4)cc3C(=O)N([C@H](C)CO)C[C@@H]2C)cc1	2	-3	-8	.
C[C@@H]1CN([C@H](C)CO)C(=O)c2cc(NC(=O)Nc3ccccc3)ccc2O[C@@H]1CN(C)C(=O)Nc1cccc2ccccc12	90*	-7	10	-5
C[C@@H]1CN([C@H](C)CO)C(=O)c2cccc(NC(=O)Nc3ccc(C(F)(F)F)cc3)c2O[C@@H]1CN(C)S(=O)(=O)c1ccc(Cl)cc1	117*	66	4	-7
C[C@@H]1CN([C@@H](C)CO)C(=O)c2cc(NS(=O)(=O)c3ccc(Cl)cc3)ccc2O[C@H]1CN(C)Cc1ccc(Oc2ccccc2)cc1	109*	43	20	-1
C[C@H](CO)N1C[C@H](C)[C@@H](CN(C)Cc2ccc(Cl)c(Cl)c2)Oc2c(NC(=O)Nc3ccc(F)cc3)cccc2C1=O	99*	20	-4	-3
Cc1cc(-c2ccccc2)nc2c1/C(=N\O)CC(C)(C)C2	101*	-23	-8	-3
